Test results as given in PubChem BioAssay (NCATS).
Records with an inconclusive call do not appear. A number with no mark means an inactive call. The source made the active and inactive calls. Calls follow the shape of the dose curve; as a rule, active = well fitted cell-killing curve with a large enough effect; inconclusive = small, poorly fitted or top-dose-only effect, or effect the other way; inactive = no such curve, though single readings can be large or run the other way.

Experiments:
[1] = Quantitative High-Throughput drug screen in 47 multiple myeloma cell lines against the NCATS MIPE library collection: KMS28PE_JCRB cell viability assay (AID 1918983); also: nearly all actives have a fitted effect of over 35% in size
Summary of the method: (§1)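 Myeloma cells (500/well) treated with MIPE 4.0 compounds for 48 h at 37 °C, 5% CO2. Viability read as ATP via CellTiter-Glo luminescence after 5 min at RT; DMSO-only wells = 100%, media-only = 0% viability.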

[2] = Quantitative High-Throughput drug screen in 47 multiple myeloma cell lines against the NCATS MIPE library collection: KMS34_JCRB cell viability assay (AID 1918985); also: nearly all actives have a fitted effect of over 40% in size
Summary of the method: as §1

[3] = Quantitative High-Throughput drug screen in 47 multiple myeloma cell lines against the NCATS MIPE library collection: OCIMY7_PLB cell viability assay (AID 1918987); settings: OCI-MY7 myeloma viability, CellTiter-Glo ATP, 48 h; viability (% of DMSO): at 45.8 µM (top of the series); also: nearly all actives have a fitted effect of over 65% in size
Summary of the method: as §1

[4] = Quantitative High-Throughput drug screen in 47 multiple myeloma cell lines against the NCATS MIPE library collection: OCIMY5_PLB cell viability assay (AID 1918988); also: nearly all actives have a fitted effect of over 65% in size
Summary of the method: as §1

[5] = Quantitative High-Throughput drug screen in 47 multiple myeloma cell lines against the NCATS MIPE library collection: OPM1_PLB cell viability assay (AID 1918989); also: nearly all actives have a fitted effect of over 40% in size
Summary of the method: as §1

[6] = Quantitative High-Throughput drug screen in 47 multiple myeloma cell lines against the NCATS MIPE library collection: U266_ATCC cell viability assay (AID 1919864); also: nearly all actives have a fitted effect of over 35% in size
Summary of the method: as §1

[7] = Quantitative High-Throughput drug screen in 47 multiple myeloma cell lines against the NCATS MIPE library collection: XG6_PLB cell viability assay (AID 1919865); also: nearly all actives have a fitted effect of over 40% in size
Summary of the method: as §1

[8] = Quantitative High-Throughput drug screen in 47 multiple myeloma cell lines against the NCATS MIPE library collection: XG1_PLB cell viability assay (AID 1919866); also: nearly all actives have a fitted effect of over 35% in size
Summary of the method: as §1

[9] = Quantitative High-Throughput drug screen in 47 multiple myeloma cell lines against the NCATS MIPE library collection: VP6_DJ cell viability assay (AID 1919867); also: nearly all actives have a fitted effect of over 40% in size
Summary of the method: as §1

[10] = Quantitative High-Throughput drug screen in 47 multiple myeloma cell lines against the NCATS MIPE library collection: UTMC2_PLB cell viability assay (AID 1919868); settings: CellTiter-Glo ATP luminescence, 48 h; viability (% of DMSO control): at 45.8 µM (top of the series); also: nearly all actives have a fitted effect of over 55% in size
Summary of the method: as §1

[11] = Quantitative High-Throughput drug screen in 47 multiple myeloma cell lines against the NCATS MIPE library collection: PE2_PLB cell viability assay (AID 1919869); also: nearly all actives have a fitted effect of over 35% in size
Summary of the method: as §1

[12] = Quantitative High-Throughput drug screen in 47 multiple myeloma cell lines against the NCATS MIPE library collection: PCM6_Riken cell viability assay (AID 1919870); also: nearly all actives have a fitted effect of over 30% in size
Summary of the method: as §1

[13] = Quantitative High-Throughput drug screen in 47 multiple myeloma cell lines against the NCATS MIPE library collection: RPMI8226_ATCC cell viability assay (AID 1919871); also: nearly all actives have a fitted effect of over 30% in size
Summary of the method: as §1

[14] = Quantitative High-Throughput drug screen in 47 multiple myeloma cell lines against the NCATS MIPE library collection: OPM2_DSMZ cell viability assay (AID 1919872); also: nearly all actives have a fitted effect of over 30% in size
Summary of the method: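 qHTS of the MIPE 4.0 collection: 500 myeloma cells/well, 48 h drug exposure at 37C in 5% CO2, then CellTiter-Glo for 5 min at room temperature before luminescence reading.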

[15] = Quantitative High-Throughput drug screen in 47 multiple myeloma cell lines against the NCATS MIPE library collection: KMS11_JCRBsus cell viability assay (AID 1919873); also: nearly all actives have a fitted effect of over 50% in size
Summary of the method: as §1

[16] = Quantitative High-Throughput drug screen in 47 multiple myeloma cell lines against the NCATS MIPE library collection: KMS28BM_JCRB cell viability assay (AID 1919874); also: nearly all actives have a fitted effect of over 35% in size
Summary of the method: as §1

[17] = Quantitative High-Throughput drug screen in 47 multiple myeloma cell lines against the NCATS MIPE library collection: SKMM1_PLB cell viability assay (AID 1919863); settings: SKMM1 myeloma viability, CellTiter-Glo ATP, 48 h; viability: stronger effect = lower value; also: nearly all actives have a fitted effect of over 35% in size
Summary of the method: as §1

[18] = Quantitative High-Throughput drug screen in 47 multiple myeloma cell lines against the NCATS MIPE library collection: L363_DSMZ cell viability assay (AID 1918984); also: nearly all actives have a fitted effect of over 40% in size
Summary of the method: as §1
Potency is read from the fitted curve at half-maximal effect.

Row | Compound | Potency [1] | Potency [2] | Potency [3] | Potency [4] | Potency [5] | Potency [6] | Potency [7] | Potency [8] | Potency [9] | Potency [10] | Potency [11] | Potency [12] | Potency [13] | Potency [14] | Potency [15] | Potency [16] | Potency [17] | Potency [18] | viability [17]
1 | Cn1cc(-c2cnn3c(N)c(Br)c([C@H]4CCCNC4)nc23)cn1 | 13.2 µM (active) | 0.935 µM (active) | 1.18 µM (active) | 0.332 µM (active) | 0.833 µM (active) | 7.43 µM (active) | 0.264 µM (active) | 0.526 µM (active) | 0.662 µM (active) | 0.662 µM (active) | 1.05 µM (active) | 0.662 µM (active) | 7.43 µM (active) | 14.8 µM (active) | 5.26 µM (active) | 4.69 µM (active) |  |  | 
2 | C[C@H]1[C@@H](OC(=O)CCC(=O)O)O[C@@H]2O[C@@]3(C)CC[C@@H]4[C@H](C)CC[C@@H]1[C@@]24OO3 | 5.26 µM (active) | 1.32 µM (active) | 0.833 µM (active) | 4.69 µM (active) | 2.96 µM (active) | 16.6 µM (active) | 4.69 µM (active) | 10.5 µM (active) |  | 4.69 µM (active) | 5.26 µM (active) |  |  |  | 1.32 µM (active) | 14.8 µM (active) | 4.69 µM (active) |  | 
3 | CC(=O)O[C@]1(C(C)=O)CC[C@H]2[C@@H]3C=C(C)C4=CC(=O)CC[C@]4(C)[C@@H]3CC[C@@]21C | inactive |  |  |  |  | 8.33 µM (active) | 4.18 µM (active) | 6.62 µM (active) | 7.43 µM (active) |  |  |  | 14.8 µM (active) |  | inactive | inactive |  | 9.35 µM (active) | 
4 | CN1C(C(=O)Nc2ccccn2)=C(O)c2sc(Cl)cc2S1(=O)=O | 4.69 µM (active) | 2.96 µM (active) | 1.32 µM (active) | 2.96 µM (active) | 4.18 µM (active) | 4.18 µM (active) | 2.09 µM (active) | 1.66 µM (active) | 3.32 µM (active) | 4.69 µM (active) | 3.72 µM (active) | 2.64 µM (active) |  | inactive |  | inactive |  |  | 
5 | CC(C)(O)Cn1c(NC(=O)c2ccc(-c3cn[nH]c3)s2)nc2cc(CN3CCOCC3)ccc21 | 1.48 µM (active) | 1.32 µM (active) | 0.332 µM (active) | 1.32 µM (active) | 0.743 µM (active) | 1.18 µM (active) | 1.87 µM (active) | 0.743 µM (active) | 0.743 µM (active) | 0.372 µM (active) | 1.32 µM (active) | 0.418 µM (active) | 2.35 µM (active) | 2.35 µM (active) | 0.743 µM (active) | 0.743 µM (active) | 2.96 µM (active) |  | 
6 | NC(=O)Nc1cc(-c2ccc(CN3CCOCC3)cc2)sc1C(N)=O | 18.7 µM (active) | 4.18 µM (active) | 0.0833 µM (active) | 0.0372 µM (active) | 3.72 µM (active) | 16.6 µM (active) | 0.743 µM (active) |  | 0.833 µM (active) |  | 1.48 µM (active) | 1.66 µM (active) | 7.43 µM (active) | 14.8 µM (active) | 11.8 µM (active) |  |  |  | 
7 | C=C[C@@H]1CN2CCC1C[C@H]2[C@H](O)c1ccnc2ccc(OC)cc12 (stereo partly drawn) | inactive |  |  | 18.7 µM (active) |  |  |  |  |  |  |  |  | inactive | inactive |  | inactive |  | inactive | 93.1%
8 | CCN(CC)CCCCNc1ncc2c(n1)N(C)C(=O)N(c1c(Cl)c(OC)cc(OC)c1Cl)C2 | 10.5 µM (active) |  |  | 14.8 µM (active) | 0.833 µM (active) | 18.7 µM (active) | 23.5 µM (active) | 13.2 µM (active) | 18.7 µM (active) | inactive |  | 16.6 µM (active) | 14.8 µM (active) |  | 20.9 µM (active) | 11.8 µM (active) |  | inactive | 
9 | Nc1nc(=O)n([C@H]2CSC(CO)O2)cc1F (stereo partly drawn) | inactive |  |  |  |  |  | inactive | inactive | inactive |  | inactive | inactive | inactive | inactive |  |  |  | inactive | 114%
10 | CC(N[C@H]1CCCC[C@H]1NC(=O)c1ccc(Cl)cc1)c1cccc2ccccc12 (stereo partly drawn) | inactive |  |  |  | inactive | inactive |  |  |  |  |  |  | inactive | inactive |  | 18.7 µM (active) |  | 0.0833 µM (active) | 94.8%
11 | CCOC(=O)C1=C(C)NC(=S)NC1c1cccc(O)c1 (stereo not drawn) | 0.0833 µM (active) | 0.0833 µM (active) | 0.105 µM (active) | 0.0235 µM (active) | 0.0296 µM (active) | inactive | 0.0296 µM (active) | 0.0662 µM (active) | 0.0296 µM (active) | 0.0372 µM (active) | 0.0148 µM (active) | 0.0372 µM (active) |  | 0.105 µM (active) | 0.0166 µM (active) |  | 0.0526 µM (active) |  | 
12 | Nc1ccc(C(=O)Nc2cccc(-c3nc(N4CCOCC4)c4oc5ncccc5c4n3)c2)cn1 | 26.4 µM (active) | 7.43 µM (active) | 3.32 µM (active) | 5.9 µM (active) | 1.48 µM (active) | 20.9 µM (active) | 2.96 µM (active) |  | 4.18 µM (active) | 3.32 µM (active) | 2.09 µM (active) | 5.9 µM (active) |  | 5.26 µM (active) |  | 26.4 µM (active) | 23.5 µM (active) |  | 
13 | CC1(C)CC(O)CC(C)(C)N1[O] | inactive |  |  |  | inactive |  | inactive | inactive |  |  | inactive | inactive | inactive |  | inactive |  |  | inactive | 
14 | COc1cc(O)c2c(c1)C1OC1C[C@H](O)[C@H](O)C(=O)C=CC[C@H](C)OC2=O (stereo partly drawn) | 5.9 µM (active) | 2.35 µM (active) | 0.372 µM (active) | 3.72 µM (active) | 5.26 µM (active) | 4.69 µM (active) | 4.69 µM (active) | 2.64 µM (active) | 1.66 µM (active) | 10.5 µM (active) | 2.35 µM (active) | 2.35 µM (active) | 3.72 µM (active) | 2.64 µM (active) | 2.35 µM (active) | 3.72 µM (active) | 4.69 µM (active) |  | 
15 | CCCCCCCCCCCC(CC1OC(=O)C1CCCCCC)OC(=O)C(CC(C)C)NC=O (stereo not drawn) | 26.4 µM (active) |  |  | 18.7 µM (active) | inactive | inactive |  | inactive | 7.43 µM (active) |  | inactive |  | 18.7 µM (active) |  | inactive | inactive | 16.6 µM (active) | inactive | 
16 | Nc1ccn(C2CO[C@H](CO)O2)c(=O)n1 (stereo partly drawn) | inactive |  |  |  | inactive | inactive | inactive | inactive |  |  | inactive | inactive | inactive | inactive | inactive | inactive |  | inactive | 
17 | CC(C)C[C@H](NC(=O)CNC(=O)c1cc(Cl)ccc1Cl)B1OC(=O)CC(CC(=O)O)(C(=O)O)O1 (stereo partly drawn) | 0.0526 µM (active) | 0.0469 µM (active) | 0.0296 µM (active) | 0.0264 µM (active) | 0.0372 µM (active) | 0.0526 µM (active) | 0.0264 µM (active) | 0.0418 µM (active) | 0.0296 µM (active) | 0.526 µM (active) |  | 0.0469 µM (active) | 0.118 µM (active) | 0.132 µM (active) | 0.0418 µM (active) | 0.0526 µM (active) | 0.209 µM (active) |  | 
18 | COc1ccc(Nc2cc(-c3cnc(N)nc3)nc(N3CCOCC3)n2)cn1 | 0.833 µM (active) | 2.96 µM (active) | 1.05 µM (active) | 11.8 µM (active) | 3.72 µM (active) | 11.8 µM (active) | 3.72 µM (active) |  | 5.26 µM (active) |  |  |  |  | 7.43 µM (active) | 0.469 µM (active) |  | 0.235 µM (active) |  | 
19 | CCOC(=O)N1CCN([N+]([O-])=NOc2ccc([N+](=O)[O-])cc2[N+](=O)[O-])CC1 | 1.32 µM (active) | 0.935 µM (active) | 0.526 µM (active) | 1.32 µM (active) | 1.18 µM (active) | 2.64 µM (active) | 2.64 µM (active) | 0.418 µM (active) | 2.35 µM (active) | 0.526 µM (active) | 1.48 µM (active) | 0.743 µM (active) | 13.2 µM (active) | 1.05 µM (active) | 0.332 µM (active) | 0.833 µM (active) | 6.62 µM (active) |  | 
